# Reference: PubChem BioAssay (NCATS)
# Records with an inconclusive call do not appear. A call without a number means that no potency is given here. The source made the active and inactive calls. Unless noted, calls follow the shape of the dose curve; as a rule, active = well fitted curve in the direction sought with a large enough effect; inconclusive = small, poorly fitted or top-dose-only effect, or another doubt; inactive = no such curve, though single readings can be large; an effect the other way counts as inactive or inconclusive.
# Tests used:
# [1] = NCATS anti-infectives library activity on HEK293 viability as a counter-qHTS vs the C. elegans viability qHTS (AID 1745854);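 also: HEK293 cells exposed to compounds for 24 hr before the viability read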; also: potency is read from the fitted curve at half-maximal effect
# In short: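 Counter-screen for cytotoxicity: HEK293, 24 hr, 37C, compounds up to 41.7 uM final (a dilution series, 1:5). Readout CellTiter-Glo luminescence, 10 min RT. Digitonin control, 83.3 uM final.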
# [2] = NCATS anti-infectives library activity on the primary C. elegans qHTS viability assay (AID 1745855; calls by dose curve; also: potency is read from the fitted curve at half-maximal effect)
# In short: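 GFP read-out by 488 nm laser cytometry at day 0, 3 and 7, gated on object perimeter, area and peak intensity, scored viability of PE254-GFP-FLuc worms exposed to compound in S medium with bacterial capsules at 21 °C.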
# [3] = target: Glutathione peroxidase 1 (Homo sapiens) (UniProt P07203); test: Primary qHTS Assay for Inhibitors of Recombinant Selenoprotein Glutathione Peroxidase 1 (GPX1) (AID 1845191); also: nearly all actives have a fitted effect of over 65% in size
# Chain of Glutathione peroxidase 1 (Homo sapiens) (P07203 whole entry, looked up): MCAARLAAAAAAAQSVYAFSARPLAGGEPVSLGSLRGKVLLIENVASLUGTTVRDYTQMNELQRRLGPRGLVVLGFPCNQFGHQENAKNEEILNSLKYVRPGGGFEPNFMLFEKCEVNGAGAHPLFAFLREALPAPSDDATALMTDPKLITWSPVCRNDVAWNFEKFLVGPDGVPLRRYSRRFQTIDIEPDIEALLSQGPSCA
# In short: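 GR-coupled readout: NADPH consumption tracked by fluorescence, ex 340/em 450 nm, at t=0 and after 15 min at RT. Final mix 10 nM GPX1, 1 mM GSH, 0.5 mM CHP, 0.5 mM NADPH, 100 nM GR, 0.01% BSA, following 30 min enzyme–compound preincubation.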
# [4] = target: Phospholipid hydroperoxide glutathione peroxidase GPX4 (Homo sapiens) (UniProt P36969); test: Primary qHTS Assay for Inhibitors of Recombinant Selenoprotein Glutathione Peroxidase 4 (GPX4) (AID 1845192); also: series mostly up to about 50 µM; nearly all actives have a fitted effect of over 65% in size
# Chain of Phospholipid hydroperoxide glutathione peroxidase GPX4 (Homo sapiens) (P36969 whole entry, looked up): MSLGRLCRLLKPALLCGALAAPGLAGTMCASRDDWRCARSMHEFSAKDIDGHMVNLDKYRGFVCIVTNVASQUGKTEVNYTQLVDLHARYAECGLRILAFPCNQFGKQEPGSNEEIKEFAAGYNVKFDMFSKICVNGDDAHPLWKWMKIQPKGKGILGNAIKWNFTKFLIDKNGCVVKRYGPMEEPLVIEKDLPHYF
# In short: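 Steps: GPX4 plus compound, 30 min RT; add GR/GSH/NADPH master mix; start with cumene hydroperoxide; read 340/450 nm fluorescence at 0 and 15 min. Finals were 200 nM GPX4, 1 mM GSH, 0.5 mM CHP, 0.5 mM NADPH, 100 nM GR.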
compound,measurement,setting,value
CC(C)c1nc(CN(C)C(=O)N[C@@H](CCN2CCOCC2)C(=O)N[C@H](CC[C@H](Cc2ccccc2)NC(=O)OCc2cncs2)Cc2ccccc2)cs1,Potency,[1],inactive
same,Potency,[2],23 µM (active)
same,Potency,[3],inactive
same,Potency,[4],inactive
C=C[C@@H]1C[C@]1(NC(=O)[C@@H]1C[C@@H](Oc2ncc(OC)c3ccc(Cl)cc23)CN1C(=O)[C@@H](NC(=O)OC(C)(C)C)C(C)(C)C)C(=O)NS(=O)(=O)C1CC1,Potency,[1],inactive
same,Potency,[2],20.5 µM (active)
same,Potency,[3],inactive
CC(=O)N[C@@H](CC(C)C)C(=O)N[C@@H](CC(C)C)C(=O)N[C@H](C=O)CCCN=C(N)N,Potency,[1],inactive
same,Potency,[2],inactive
COc1cc(O)c2c(=O)cc(-c3ccc(O)cc3)oc2c1,Potency,[1],inactive
Cc1ccc(N)cc1C(=O)N[C@H](C)c1cccc2ccccc12,Potency,[1],inactive
CN(C)c1nc2c(Br)c(Br)c(Br)c(Br)c2n1CC(=O)O,Potency,[1],inactive
C[C@@]1(F)[C@H](O)[C@@H](CO)O[C@H]1n1ccc(=O)[nH]c1=O,Potency,[1],inactive
same,Potency,[2],inactive
[N-]=[N+]=NCc1cccc(/C(O)=C\C(=O)C(=O)O)c1,Potency,[1],inactive
same,Potency,[2],inactive
CC(=O)N1CCC(C(=O)N(CCCN2CCC(Cc3ccc(C(N)=O)cc3)CC2)c2ccc(C)c(Cl)c2)CC1,Potency,[1],inactive
NC1=N[C@@](c2cccc(-c3cncnc3)c2)(c2ccnc(C(F)F)c2)c2cccc(F)c21,Potency,[1],inactive
CC(C)CN(C[C@@H](O)[C@H](Cc1ccccc1)NC(=O)[C@@H](NC(=O)CNCc1cccc(F)c1)C(C)(C)C)S(=O)(=O)c1cccc(N)c1,Potency,[1],inactive
same,Potency,[2],inactive
O=C(O)CCCN1CCC(O[C@@H](c2ccc(Cl)cc2)c2ccccn2)CC1,Potency,[1],inactive
same,Potency,[3],inactive
COc1cnc(-n2cnc(C)n2)c2c1c(C(=O)C(=O)N1CCN(C(=O)c3ccccc3)CC1)cn2COP(=O)(O)O,Potency,[1],inactive
COc1ccc2cc1Oc1ccc(cc1)C[C@H]1c3cc(c(OC)cc3CCN1C)Oc1c(O)c(OC)cc3c1[C@H](C2)N(C)CC3,Potency,[1],inactive
CC1(C)CC[C@]2(C(=O)O)CC[C@]3(C)C(=CC[C@@H]4[C@@]5(C)CC[C@H](O)C(C)(C)[C@@H]5CC[C@]43C)[C@@H]2C1,Potency,[1],inactive
same,Potency,[2],inactive
same,Potency,[3],inactive
O=c1cc(-c2ccc(O)cc2)oc2cc(O)c(O)c(O)c12,Potency,[1],inactive
COc1cc(O)c(CC=C(C)C)c2c1C(=O)CC(c1ccc(O)cc1)O2 (stereo not drawn),Potency,[1],inactive
Oc1ccc(OC2CCCCO2)cc1 (stereo not drawn),Potency,[1],14.1 µM (active)
CC(C)c1cnn2c(NCc3ccccc3-n3cccn3)nc(OC3CCCNC3)nc12 (stereo not drawn),Potency,[1],inactive
OC[C@H]1O[C@@H](Oc2c(O)cc(O)cc2/C=C/c2ccc(O)cc2)[C@H](O)[C@@H](O)[C@@H]1O,Potency,[1],inactive
O=C1CC(=O)c2c(Cl)c(Cl)c(Cl)c(Cl)c21,Potency,[1],inactive
